According to PubChem BioAssay AID1918 (Vanderbilt High Throughput Screening Facility, 2009):
Hit rate of the full screen: of about 130,000 compounds, about 2,500 (1.9%) were called active.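 How the source made its calls: active means signal ratio slope over the read window, or its plate-corrected B-score, at least 3 SD from the plate mean, either direction; inactive means the rest.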 The entries come from a sample that favours actives as a whole.

Molecular target: ATP-sensitive inward rectifier potassium channel 1 (Homo sapiens) (UniProt P48048)
Test: ROMK potassium channel modulators, primary screen, cell-based, thallium flux, MLSMR library (AID 1918);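 further: B-score of the F/F0 ratio slope over 7 to 12 s after thallium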
Conditions: Tet-inducible ROMK, thallium flux fluorescence; at 10 µM; actives lie on both sides

Chain of ATP-sensitive inward rectifier potassium channel 1 (Homo sapiens) (P48048 whole entry, looked up): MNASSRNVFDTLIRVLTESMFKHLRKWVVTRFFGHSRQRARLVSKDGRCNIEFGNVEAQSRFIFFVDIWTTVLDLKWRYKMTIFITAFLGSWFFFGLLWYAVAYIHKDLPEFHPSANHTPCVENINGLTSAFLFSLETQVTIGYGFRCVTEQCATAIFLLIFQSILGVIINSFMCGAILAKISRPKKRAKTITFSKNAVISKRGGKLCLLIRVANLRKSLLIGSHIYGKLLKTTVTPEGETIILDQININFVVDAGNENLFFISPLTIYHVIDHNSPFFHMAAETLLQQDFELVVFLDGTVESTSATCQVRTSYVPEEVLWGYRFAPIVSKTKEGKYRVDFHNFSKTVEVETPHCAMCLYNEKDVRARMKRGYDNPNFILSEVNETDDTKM

B-score, active:
CCC(c1nnnn1C1CCCC1)N(Cc1cccs1)Cc1cc2cccc(C)c2[nH]c1=O (stereo unspecified) -3.89, O=[N+]([O-])c1ccc(N=Cc2c(O)ccc3ccccc23)cc1 -4.23, Cc1nnnn1/C(=C\c1ccccc1)C(=O)OCC(=O)N1CC2(C)CC1CC(C)(C)C2 (stereo unspecified) -5.08, Cc1ccc(CNC(=O)CC2Sc3ccccc3NC2=O)cc1 (stereo unspecified) 1.17, Cc1ccc2c(=O)oc(N(C)C)nc2c1 2.36, O=C(CCN1CCc2ccccc2C(O)(c2ccccc2)C1)c1ccc2c(c1)OCCO2 (stereo unspecified) -3.53, COc1ccc(-c2[nH]ncc2CN(C)Cc2c(C)n[nH]c2C)c(OC)c1 1.28, CCOc1cc(/C=C(\C#N)c2nc(-c3cccs3)c(NC(C)=O)s2)ccc1O -2.6, O=c1cc(-c2ccccc2)[nH]c2cc(F)ccc12 4.56, CC(NC(=O)CC1SC(N)=NC1=O)c1ccccc1 (stereo unspecified) 1.24, Cc1cc2cc(CN(Cc3cccs3)Cc3nnnn3CC3CCCO3)c(=O)[nH]c2cc1C (stereo unspecified) -5.43, CN1CCN(c2ccc(S(=O)(=O)N3CCCCC3)cc2NC(=O)Cc2ccccc2F)CC1 -4.06, CN(C)/C=C(/C(=O)c1ccc(Cl)c(Cl)c1)c1nnnn1-c1ccccc1 -2.28, COc1ccc([N+](=O)[O-])cc1N(CC(O)CN(CC(C)C)CC(C)C)S(=O)(=O)c1ccc(C)cc1 (stereo unspecified) -3.76, CN(C)c1ccc(C=C2C(=O)OC3(CCCC3)OC2=O)cc1 -4.03, CC(C)(C)CC(C)(C)NCC(O)COCCOc1ccc(Br)cc1 (stereo unspecified) -3.09, O=C1c2cccc3c([N+](=O)[O-])ccc(c23)C(=O)N1CC1CCCO1 (stereo unspecified) -2.58, O=C(Nc1ccc(N2CCOCC2)cc1)c1ccc(-c2ccccc2[N+](=O)[O-])o1 3.49

B-score, inactive:
COC(=O)C1=CN(C)C=C(C(=O)OC)C1c1ccc(Cl)cc1Cl 0.118, CS(=O)(=O)c1ccc2c(c1)SC1=NC(=O)/C(=C/c3ccco3)C(=N)N12 0.317, COc1ccc(N2CCN(C(=O)C3CCN(S(=O)(=O)c4ccc(C)cc4)CC3)CC2)cc1 0.00237, O=c1[nH]c(N2CCN(Cc3ccc4c(c3)OCO4)CC2)nc2c1CCCC2 -1.42, O=C(C1CCCN1S(=O)(=O)c1ccc(Br)cc1)N1CCOCC1 (stereo unspecified) -0.207, O=C(CN1C(=O)NC2(CCCC2)C1=O)NCC1CCCO1 (stereo unspecified) 0.00667, Cc1cccc2cc(CN(C(=O)c3cccs3)c3ccccc3)c(=O)[nH]c12 0.321, O=c1c2c(nc3nc[nH]n13)CCC2 0.251, COC(=O)c1ccccc1NC(=O)C1CC(=O)N(c2ccc(OC)cc2)C1 (stereo unspecified) 0.403, Cc1cc(/C=C2/NC(=O)NC2=O)c(C)n1-c1cccnc1 0.0128, O=C(NCc1nnc(SCC(=O)N2CCC(Cc3ccccc3)CC2)o1)c1ccco1 -0.765, COCCN(CCOC)C(=S)Nc1ccccc1Cl 0.00438, COc1cc(/C=C/C(=O)OCC(=O)NC(=O)NCc2ccccc2)ccc1OCC#N 0.107, Cc1cc(C)nc(Nc2cc([N+](=O)[O-])ccc2C)n1 -0.867, CC(C)CCN1CCN(C/C=C/c2ccco2)CC1CCO (stereo unspecified) 0.0943, O=C(NC1CCCC1)C(c1ccccn1)N(C(=O)c1csnn1)C1CCCC1 (stereo unspecified) 0.761, CC1CCCN(S(=O)(=O)c2ccc(C(=O)Nc3nnc(-c4ccncc4)o3)cc2)C1 (stereo unspecified) 0.153, COc1ccc(/C=C/C(=O)N2CCCC2)cc1OC 1.08, C=C(C)C1CC=C(C)/C(=N/NC(=O)CCCNc2cccc(C)c2)C1 (stereo unspecified) 1.1, CCOC(=O)Cc1csc(NC(NC(=O)OCC)(C(F)(F)F)C(F)(F)F)n1 1.5, CS(=O)(=O)N(Cc1ccccc1Cl)c1ccc(C(=O)NCc2cccnc2)cc1 -0.455, CCOCCCNCc1cc(Br)ccc1OCC -0.61, COc1cccc(-c2ccc(SCC(=O)N3CCN(c4ccccc4)CC3)nn2)c1 0.576, Cc1cccc(OP(=O)(Nc2c(C)n(C)n(-c3ccccc3)c2=O)Oc2cccc(C)c2)c1 -0.868, CC(Oc1ccc2ccccc2c1)C(=O)NNC(=S)NC(=O)c1ccco1 (stereo unspecified) 2.32, CCc1ccc(C(=O)OCC(=O)Nc2cccc(S(=O)(=O)NC3=NCCCCC3)c2)cc1 -1.41, O=C1[C@@H]2C(c3cccnc3)=NO[C@@H]2C(=O)N1c1ccc(Cl)cc1Cl 0.0407, CCN(CC(=O)NCc1cccs1)S(=O)(=O)c1ccc(NC(C)=O)cc1 -0.12, COc1ccc(CC2(CO)CCN(Cc3cnn(C)c3)CC2)cc1 0.221, c1ccc(-n2nnnc2-c2cccnc2)cc1 0.982, CCN1CCC2(CCN(Cc3cn[nH]c3-c3ccc(OC)c(F)c3)C2)C1 (stereo unspecified) 0.101, CC(=O)Nc1nc2ccccc2n1Cc1ccc(C)cc1 -0.122, CC(C)OC(=O)C(C#N)c1nc2ccccc2nc1N1CCN(Cc2ccc3c(c2)OCO3)CC1 (stereo unspecified) -0.0869, O=C(c1ccncc1)N1CCN(c2ccc3ccccc3n2)CC1 -0.138, Cc1cc(C)n(-c2nc(C(F)(F)F)nc3ccccc23)n1 -0.0244, CCOC(=O)C(NC(C)=O)C(=O)Nc1ccc(OC)cc1 (stereo unspecified) 2.1, COc1ccc(NC(=O)COc2ccc(C(=O)OCC(=O)N(C)C3CCS(=O)(=O)C3)cc2OC)cc1 (stereo unspecified) 0.348, C[C@H](NC(=O)c1ccccc1Cl)C(=O)OCCOc1cccc(Cl)c1 0.0242, CC(CC(=O)Nc1ccccc1)n1ccnc1 (stereo unspecified) -0.543, CCOc1cc(NC(=S)NCCCN(C)C)c(OCC)cc1NC(=O)C1CC1 0.491, NC(=O)C1CCN(C(=O)COc2cccc3cccnc23)CC1 0.124, Cn1nc(C(F)(F)F)c2cc(C(=O)N3CCOCC3)sc21 1.3, C=CCn1c(-c2sc(-c3ccccc3)nc2C)n[nH]c1=S -0.143, COC(=O)COc1cccc2c(=O)n(CC(=O)NCCc3ccc(OC)c(OC)c3)ccc12 -0.562, Cc1ccc(C(=O)OC2CCCN(C)C2)cc1 (stereo unspecified) 0.17, COc1ccc(CCNC(=O)COC(=O)/C=C/c2cccs2)cc1OC -0.931, COc1cccc(NCCC(=O)c2cccc([N+](=O)[O-])c2)c1 1.54, O=C(Nc1ccncc1)c1ccccc1[N+](=O)[O-] -0.131, Cc1ccc(NC(=O)CN2CCC(C(N)=O)CC2)cc1[N+](=O)[O-] -0.771, O=C(/C=C/c1c(F)cccc1Cl)Nc1nn[nH]n1 -0.796, Cc1cc(C)n(CC(=O)Nc2ccc([N+](=O)[O-])cc2)n1 0.748, COc1ccc(CC(=O)N[C@@H](CCSC)c2nc3ccccc3[nH]2)cc1 -1.58, COC(=O)CN1C(=O)N/C(=C/c2ccc(OC)c(C)c2OC)C1=O 1.31, C(=N\N1CCN(c2ccccn2)CC1)/C1=C(N2CCOCC2)C(=C/c2ccccc2)/CC1 -0.00313, COc1cccc(-n2c(=S)sc3c(=O)n(-c4ccccc4OC)c(SCC4OCCO4)nc32)c1 0.408, S=C(NCc1ccco1)Nc1ccc2c(c1)OCCO2 0.904, COCCn1c(Cc2cccn2C)nnc1SCC(=O)Nc1nccs1 -0.191, O=C(O)CC(SCC(=O)Nc1ccc(Br)cc1)C(=O)O (stereo unspecified) -0.193, Cc1cc(C)cc(NC(=O)COC(=O)c2cc(C)oc2C)c1 0.675, COC(=O)Cn1cc(C(=O)c2cccs2)c2ccccc21 0.201, CC(C)OC(=O)CN1C(=O)C(=O)c2ccccc21 -0.327, CC(=O)N1CCN(c2cccc(C)c2C)CC1 -0.0972, Cc1cc([N+](=O)[O-])nn1CCCC(=O)Nc1cccnc1Cl 0.471, COC(=O)CNC(=O)c1ccccc1F 0.963, Cc1ccc(C2C3=C(Nc4[nH]n(-c5ccccc5)c(=O)c42)c2ccccc2C3=O)cc1 (stereo unspecified) -2.43, CN(C)/C=C/C(=O)c1cnc2sccn2c1=O -0.835, C/C(=N\NC(=O)CSc1nc2ccccc2c(=O)n1-c1ccccc1C)c1cccs1 0.111, O=C1c2ccccc2C(=O)N1c1ccccc1S(=O)C(F)(F)F (stereo unspecified) -0.708, O=C(COC(=O)c1ccccc1F)Nc1cc(S(=O)(=O)N2CCOCC2)ccc1N1CCCC1 -0.699, Cn1c(CC(=O)Nc2ccccc2)nnc1SCC(=O)c1ccccc1 0.607, Cc1cc(=O)[nH]c2nnnn12 -0.253, COc1cc(NC(=O)COc2ccccc2Cl)ccc1NC(=O)C(C)C -0.0152, CCOC(=O)CSc1nnc(-c2ccc([N+](=O)[O-])cc2)o1 -0.954, CC1=C/C(=N\S(=O)(=O)c2ccccc2)C(C(C)C)=CC1=O -2.34, CN(/C(=N/S(=O)(=O)c1cccs1)c1ccccc1)c1ccc(O)cc1 0.111, CCCCc1nc(NCc2ccccc2)c(C#N)c2c1CCCC2 0.19, CCN(CCn1cccn1)Cc1cn[nH]c1-c1ccc(OC)cc1F 0.488, Cc1csc(NC(=O)CSc2ccc(-c3ccc(F)cc3)nn2)n1 -0.896
